Laboratory results taken from PubChem BioAssay AID1159580 (chemical genetic matrix, 2015).
Hit rate of the full screen: of about 5,500 compounds, about 2,000 (36%) were called active. Not shown: some 18% with an inconclusive outcome. No stated cut-off is given here; in the data, active means normalized growth mostly below about 0.91 (no sharp cut-off); inconclusive means no clear call, values can overlap the other calls; inactive means mostly above about 0.92. This is one part of the list.

Assay: chemical genetic growth profiling, strain panel (AID 1159580);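 further: tested at 20 µM; growth read once vehicle control cultures reached saturation at 30 °C; 1 = growth at the plate median or of vehicle wells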
Conditions: growth OD
[1] = S. cerevisiae deletion strains, locus YAL040C, strain CLN3, stronger effect = lower value
[2] = S. cerevisiae deletion strains, locus YDR363W, strain ESC2, stronger effect = lower value
[3] = S. cerevisiae deletion strains, locus YER002W, strain NOP16, stronger effect = lower value
[4] = S. cerevisiae deletion strains, locus YMR263W, strain SAP30, stronger effect = lower value
[5] = S. cerevisiae deletion strains, locus YNL175C, strain NOP13, stronger effect = lower value
[6] = S. cerevisiae deletion strains, locus YNL197C, strain WHI3, stronger effect = lower value
[7] = S. cerevisiae deletion strains, locus YNL224C, strain SQS1, stronger effect = lower value
[8] = S. cerevisiae deletion strains, locus YOR083W, strain WHI5 (second series), stronger effect = lower value
[9] = S. cerevisiae deletion strains, locus YHR030C, strain SLT2, stronger effect = lower value
[10] = S. cerevisiae deletion strains, locus YJL095W, strain BCK1, stronger effect = lower value
[11] = S. cerevisiae deletion strains, locus YAL013W, strain DEP1, stronger effect = lower value
[12] = S. cerevisiae deletion strains, locus YCL061C, strain MRC1 (second series), stronger effect = lower value
[13] = S. cerevisiae deletion strains, locus YPL241C, strain CIN2, stronger effect = lower value
[14] = S. cerevisiae deletion strains, locus YGR078C, strain PAC10, stronger effect = lower value

Measured: normalized growth

CC(C)(C)[C@]1(O)CCN2C[C@H]3c4ccccc4CCc4cccc(c43)[C@@H]2C1
inactive: [1] 0.999 | [2] 0.994 | [3] 0.993 | [4] 1 | S. cerevisiae deletion strains, locus YNL128W, strain TEP1, stronger effect = lower value 1.01 | [5] 1.03 | [6] 1.02 | [7] 1.02 | S. cerevisiae deletion strains, locus YNL322C, strain KRE1, stronger effect = lower value 1.01 | [8] 1.05

OC[C@@H](O)[C@H](O)[C@@H](O)[C@H](O)CO
inactive: [9] 0.974 | S. cerevisiae deletion strains, locus YHR079C, strain IRE1, stronger effect = lower value 0.995 | [10] 1 | S. cerevisiae deletion strains, locus YJR066W, strain TOR1, stronger effect = lower value 0.936 | S. cerevisiae deletion strains, locus YLR113W, strain HOG1, stronger effect = lower value 0.959 | S. cerevisiae deletion strains, locus YNL183C, strain NPR1, stronger effect = lower value 0.941 | S. cerevisiae deletion strains, locus YOR231W, strain MKK1, stronger effect = lower value 0.991 | S. cerevisiae deletion strains, locus YPL256C, strain CLN2, stronger effect = lower value 0.964

CC12CCC3C(CCC4=C(O)C(=O)CCC43C)C1CCC2=O (stereo not drawn)
inactive: [11] 1 | [1] 0.99 | [12] 0.998 | [2] 0.984 | [3] 0.995 | [4] 1 | [5] 1.02 | [6] 0.992 | [7] 0.969 | [8] 0.986 | [13] 1.01

C[C@]12CCC3C(CC[C@H]4C[C@@H](Cl)CC[C@]34C)C1CCC2=O (stereo partly drawn)
inactive: S. cerevisiae deletion strains, locus YBR021W, strain FUR4, stronger effect = lower value 0.947 | S. cerevisiae deletion strains, locus YBR229C, strain ROT2, stronger effect = lower value 1.03 | S. cerevisiae deletion strains, locus YCL029C, strain bik1, stronger effect = lower value 0.968 | S. cerevisiae deletion strains, locus YDL035C, strain GPR1, stronger effect = lower value 0.921 | S. cerevisiae deletion strains, locus YDL074C, strain BRE1, stronger effect = lower value 0.87 | S. cerevisiae deletion strains, locus YDL101C, strain DUN1, stronger effect = lower value 0.997 | S. cerevisiae deletion strains, locus YDL134C, strain PPH21, stronger effect = lower value 0.977 | S. cerevisiae deletion strains, locus YDL185W, strain tfp1, stronger effect = lower value 1.02 | S. cerevisiae deletion strains, locus YDL192W, strain arf1, stronger effect = lower value 0.956 | S. cerevisiae deletion strains, locus YDR101C, strain arx1, stronger effect = lower value 1.01 | S. cerevisiae deletion strains, locus YDR150W, strain NUM1, stronger effect = lower value 1.01 | S. cerevisiae deletion strains, locus YDR162C, strain NBP2, stronger effect = lower value 0.885 | S. cerevisiae deletion strains, locus YDR318W, strain mcm21, stronger effect = lower value 0.981 | S. cerevisiae deletion strains, locus YDR388W, stronger effect = lower value 1.02 | S. cerevisiae deletion strains, locus YDR502C, strain sam2, stronger effect = lower value 0.988 | S. cerevisiae deletion strains, locus YER110C, stronger effect = lower value 1.02 | S. cerevisiae deletion strains, locus YER155C, strain BEM2, stronger effect = lower value 1.02 | S. cerevisiae deletion strains, locus YER167W, strain BCK2, stronger effect = lower value 0.983 | S. cerevisiae deletion strains, locus YGL078C, strain dbp3, stronger effect = lower value 0.99 | S. cerevisiae deletion strains, locus YGL086W, strain mad1, stronger effect = lower value 0.959 | S. cerevisiae deletion strains, locus YGL248W, strain PDE1, stronger effect = lower value 0.972 | [14] 0.951 | S. cerevisiae deletion strains, locus YGR135W, strain pre9, stronger effect = lower value 0.997 | S. cerevisiae deletion strains, locus YGR252W, strain gcn5, stronger effect = lower value 0.993 | [9] 1.02 | S. cerevisiae deletion strains, locus YHR079C, strain IRE1 (second series), stronger effect = lower value 1.02 | S. cerevisiae deletion strains, locus YHR094C, strain hxt1, stronger effect = lower value 1.02 | S. cerevisiae deletion strains, locus YHR129C, strain ARP1, stronger effect = lower value 0.987 | S. cerevisiae deletion strains, locus YHR200W, strain rpn10, stronger effect = lower value 0.951 | S. cerevisiae deletion strains, locus YIL066C, strain RNR3, stronger effect = lower value 0.957 | S. cerevisiae deletion strains, locus YIL073C, strain SPO22, stronger effect = lower value 1.05 | S. cerevisiae deletion strains, locus YIL125W, strain kgd1, stronger effect = lower value 1 | S. cerevisiae deletion strains, locus YIR030C, strain dcg1, stronger effect = lower value 1.02 | [10] 0.952 | S. cerevisiae deletion strains, locus YJL134W, strain LCB3, stronger effect = lower value 1.02 | S. cerevisiae deletion strains, locus YJL168C, strain set2, stronger effect = lower value 1.04 | S. cerevisiae deletion strains, locus YJL187C, strain SWE1 (second series), stronger effect = lower value 0.993 | S. cerevisiae deletion strains, locus YJR043C, strain POL32, stronger effect = lower value 0.925 | S. cerevisiae deletion strains, locus YKL009W, strain mrt4, stronger effect = lower value 1.02 | S. cerevisiae deletion strains, locus YKL068W, stronger effect = lower value 1.01 | S. cerevisiae deletion strains, locus YKL085W, strain MDH1 (second series), stronger effect = lower value 0.998 | S. cerevisiae deletion strains, locus YKL085W, strain MDH1, stronger effect = lower value 0.998 | S. cerevisiae deletion strains, locus YKR001C, strain vps1, stronger effect = lower value 0.937 | S. cerevisiae deletion strains, locus YLR039C, strain RIC1, stronger effect = lower value 0.769 | S. cerevisiae deletion strains, locus YLR058C, strain SHM2, stronger effect = lower value 0.984 | S. cerevisiae deletion strains, locus YLR102C, strain apc9, stronger effect = lower value 1.01 | S. cerevisiae deletion strains, locus YLR268W, strain sec22, stronger effect = lower value 0.982 | S. cerevisiae deletion strains, locus YLR330W, strain CHS5, stronger effect = lower value 0.987 | S. cerevisiae deletion strains, locus YLR371W, strain rom2, stronger effect = lower value 0.99 | S. cerevisiae deletion strains, locus YLR418C, strain cdc73, stronger effect = lower value 0.849 | S. cerevisiae deletion strains, locus YML016C, strain PPZ1, stronger effect = lower value 1.01 | S. cerevisiae deletion strains, locus YML032C, strain rad52, stronger effect = lower value 0.993 | S. cerevisiae deletion strains, locus YML124C, strain tub3, stronger effect = lower value 1.02 | S. cerevisiae deletion strains, locus YMR078C, strain ctf18, stronger effect = lower value 1.03 | S. cerevisiae deletion strains, locus YMR223W, strain ubp8, stronger effect = lower value 0.999 | S. cerevisiae deletion strains, locus YMR307W, strain GAS1, stronger effect = lower value 1.06 | S. cerevisiae deletion strains, locus YNL067W, strain RPL9B, stronger effect = lower value 0.986 | S. cerevisiae deletion strains, locus YNL233W, strain BNI4, stronger effect = lower value 0.969 | S. cerevisiae deletion strains, locus YNL250W, strain rad50, stronger effect = lower value 1.03 | S. cerevisiae deletion strains, locus YNL271C, strain bni1, stronger effect = lower value 1.01 | S. cerevisiae deletion strains, locus YNL298W, strain CLA4, stronger effect = lower value 0.967 | S. cerevisiae deletion strains, locus YNR052C, strain pop2, stronger effect = lower value 0.976 | S. cerevisiae deletion strains, locus YOL006C, strain TOP1, stronger effect = lower value 0.863 | S. cerevisiae deletion strains, locus YOL012C, strain htz1 0.88 | S. cerevisiae deletion strains, locus YOL147C, strain pex11, stronger effect = lower value 0.972 | S. cerevisiae deletion strains, locus YOR061W, strain CKA2, stronger effect = lower value 1.02 | S. cerevisiae deletion strains, locus YOR069W, strain VPS5, stronger effect = lower value 1.01 | S. cerevisiae deletion strains, locus YOR136W, strain idh2, stronger effect = lower value 1 | S. cerevisiae deletion strains, locus YOR144C, strain elg1, stronger effect = lower value 1.01 | S. cerevisiae deletion strains, locus YOR316C, strain cot1, stronger effect = lower value 1.02 | S. cerevisiae deletion strains, locus YPR119W, strain clb2, stronger effect = lower value 1.03 | S. cerevisiae deletion strains, locus YPR141C, strain kar3, stronger effect = lower value 1.03 | S. cerevisiae deletion strains, locus YPR163C, strain tif3, stronger effect = lower value 0.969 | S. cerevisiae deletion strains, locus YPR167C, strain met16, stronger effect = lower value 0.996 | S. cerevisiae deletion strains, strain wtn01, stronger effect = lower value 0.967 | S. cerevisiae strains, strain wild type, stronger effect = lower value 0.909
active: S. cerevisiae deletion strains, locus YNL307C, strain MCK1, stronger effect = lower value 0.888 | S. cerevisiae deletion strains, locus YOR184W, strain ser1, stronger effect = lower value 0.733

C[C@]12CC[C@@H](O)CC1CC[C@@H]1[C@@H]2CC[C@]2(C)C(=O)CC[C@@H]12 (stereo partly drawn)
inactive: [1] 0.989 | [12] 1 | [2] 0.938 | [3] 1.02 | [14] 0.973 | [5] 1.01 | [6] 0.993 | [7] 0.997 | [8] 0.885 | [13] 1.04
active: [11] 0.895
